Assays:
Test in all cases: DAPPL (digital affinity profiling via proximity ligation, sequencing); 10 mM Tris-HCl pH 7.5, 50 mM NaCl, 1 mM DTT, 4% glycerol, room temperature, 30 min; GST-TFs on glutathione beads, 16-mer random dsDNA library, 0.1% formaldehyde crosslink after washing; high values mean tight binding
Conditions in all cases: protein: recombinant; tags: N-terminal GST; dsDNA, one strand shown
[1] = biological target: T1, ELK1 (Homo sapiens, UniProt P19419 1-428)
T1 sequence: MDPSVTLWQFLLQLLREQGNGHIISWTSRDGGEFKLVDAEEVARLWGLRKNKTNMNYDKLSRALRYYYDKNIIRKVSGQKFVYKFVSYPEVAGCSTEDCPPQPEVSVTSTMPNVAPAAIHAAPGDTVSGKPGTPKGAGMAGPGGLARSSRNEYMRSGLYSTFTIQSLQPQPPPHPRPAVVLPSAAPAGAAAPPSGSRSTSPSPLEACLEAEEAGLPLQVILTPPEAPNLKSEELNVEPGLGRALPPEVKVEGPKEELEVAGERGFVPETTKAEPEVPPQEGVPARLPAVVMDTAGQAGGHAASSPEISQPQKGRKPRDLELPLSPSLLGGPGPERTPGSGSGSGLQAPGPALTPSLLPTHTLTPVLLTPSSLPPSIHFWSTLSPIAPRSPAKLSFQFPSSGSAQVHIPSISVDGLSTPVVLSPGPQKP
Procedure, shortened: (§1)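 GST fusions of human transcription factors were expressed in yeast and captured with glutathione beads. Once given DNA barcodes and pooled alongside a tag-only sample, they were incubated for 30 min at room temperature with 200 nmole of a random double-stranded 16-mer DNA library in Tris/NaCl/DTT/glycerol buffer, then washed, crosslinked (0.1% formaldehyde), proximity-ligated, PCR-amplified and sequenced on an Illumina NextSeq500. The binding signal of each hexamer is its read frequency for a factor divided by its frequency for the tag-only sample.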

[2] = biological target: T2, ERG (Homo sapiens, UniProt P11308 1-479)
T2 sequence: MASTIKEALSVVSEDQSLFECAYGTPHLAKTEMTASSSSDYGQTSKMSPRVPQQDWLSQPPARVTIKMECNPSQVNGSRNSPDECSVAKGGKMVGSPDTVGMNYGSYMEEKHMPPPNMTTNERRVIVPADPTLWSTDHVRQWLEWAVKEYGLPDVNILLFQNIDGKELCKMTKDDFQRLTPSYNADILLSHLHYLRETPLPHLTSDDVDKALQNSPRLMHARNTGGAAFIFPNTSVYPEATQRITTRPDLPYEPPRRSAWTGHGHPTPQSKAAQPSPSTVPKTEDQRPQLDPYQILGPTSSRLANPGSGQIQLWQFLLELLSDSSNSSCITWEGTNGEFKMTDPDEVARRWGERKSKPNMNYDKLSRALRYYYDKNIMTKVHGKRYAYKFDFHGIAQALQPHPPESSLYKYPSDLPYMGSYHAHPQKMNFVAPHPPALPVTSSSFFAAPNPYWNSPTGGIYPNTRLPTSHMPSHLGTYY
Procedure, shortened: as §1

[3] = biological target: T3, EHF (Homo sapiens, UniProt Q9NZC4 1-300)
T3 sequence: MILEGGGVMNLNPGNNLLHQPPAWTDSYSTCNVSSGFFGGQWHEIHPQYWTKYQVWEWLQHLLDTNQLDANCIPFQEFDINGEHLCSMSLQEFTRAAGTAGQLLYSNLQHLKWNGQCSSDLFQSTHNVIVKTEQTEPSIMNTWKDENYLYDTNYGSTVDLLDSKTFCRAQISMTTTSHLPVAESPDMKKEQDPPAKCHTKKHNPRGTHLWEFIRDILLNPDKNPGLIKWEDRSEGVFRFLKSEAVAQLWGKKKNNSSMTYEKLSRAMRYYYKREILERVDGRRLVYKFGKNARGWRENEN
Procedure, shortened: as §1

[4] = biological target: SPIB (Homo sapiens, UniProt Q01892 1-262)
Procedure, shortened: as §1

[5] = biological target: T4, FEV (Homo sapiens, UniProt Q99581 1-238)
T4 sequence: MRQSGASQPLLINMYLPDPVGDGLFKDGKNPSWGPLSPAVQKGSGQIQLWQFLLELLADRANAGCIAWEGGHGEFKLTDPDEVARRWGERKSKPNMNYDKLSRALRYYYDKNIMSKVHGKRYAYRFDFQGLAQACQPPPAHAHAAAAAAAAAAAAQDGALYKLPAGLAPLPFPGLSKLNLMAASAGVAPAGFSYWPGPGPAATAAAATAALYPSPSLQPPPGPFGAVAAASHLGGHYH
Procedure, shortened: as §1

[6] = biological target: ETV5 (Homo sapiens, UniProt P41161 1-510)
Procedure, shortened: as §1

[7] = biological target: ELF4 (Homo sapiens, UniProt Q99607 1-663)
Procedure, shortened: as §1

[8] = biological target: T5, ELK4 (Homo sapiens, UniProt P28324-2 1-405)
T5 sequence: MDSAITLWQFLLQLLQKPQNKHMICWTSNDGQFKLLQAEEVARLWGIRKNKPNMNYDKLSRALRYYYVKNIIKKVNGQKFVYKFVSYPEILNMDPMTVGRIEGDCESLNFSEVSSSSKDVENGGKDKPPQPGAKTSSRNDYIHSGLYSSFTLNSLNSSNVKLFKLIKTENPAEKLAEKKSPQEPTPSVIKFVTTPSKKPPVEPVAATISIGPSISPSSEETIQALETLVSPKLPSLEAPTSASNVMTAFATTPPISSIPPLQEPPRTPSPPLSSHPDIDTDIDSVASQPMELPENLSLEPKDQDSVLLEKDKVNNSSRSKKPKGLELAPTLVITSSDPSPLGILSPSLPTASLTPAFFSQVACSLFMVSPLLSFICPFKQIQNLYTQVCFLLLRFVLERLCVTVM
Procedure, shortened: as §1

[9] = biological target: T6, ELF3 (Homo sapiens, UniProt P78545 1-371)
T6 sequence: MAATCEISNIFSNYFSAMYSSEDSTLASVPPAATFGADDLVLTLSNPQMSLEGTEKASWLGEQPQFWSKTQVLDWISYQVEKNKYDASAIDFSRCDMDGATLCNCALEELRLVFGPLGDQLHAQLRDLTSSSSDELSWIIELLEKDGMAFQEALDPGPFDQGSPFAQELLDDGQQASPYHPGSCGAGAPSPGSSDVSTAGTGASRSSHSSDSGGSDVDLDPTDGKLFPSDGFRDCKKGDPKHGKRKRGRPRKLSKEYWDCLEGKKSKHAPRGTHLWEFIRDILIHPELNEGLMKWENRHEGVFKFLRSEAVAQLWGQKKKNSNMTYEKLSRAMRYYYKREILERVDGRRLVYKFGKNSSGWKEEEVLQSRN
Procedure, shortened: as §1

[10] = biological target: T7, ERF (Homo sapiens, UniProt P50548 1-548)
T7 sequence: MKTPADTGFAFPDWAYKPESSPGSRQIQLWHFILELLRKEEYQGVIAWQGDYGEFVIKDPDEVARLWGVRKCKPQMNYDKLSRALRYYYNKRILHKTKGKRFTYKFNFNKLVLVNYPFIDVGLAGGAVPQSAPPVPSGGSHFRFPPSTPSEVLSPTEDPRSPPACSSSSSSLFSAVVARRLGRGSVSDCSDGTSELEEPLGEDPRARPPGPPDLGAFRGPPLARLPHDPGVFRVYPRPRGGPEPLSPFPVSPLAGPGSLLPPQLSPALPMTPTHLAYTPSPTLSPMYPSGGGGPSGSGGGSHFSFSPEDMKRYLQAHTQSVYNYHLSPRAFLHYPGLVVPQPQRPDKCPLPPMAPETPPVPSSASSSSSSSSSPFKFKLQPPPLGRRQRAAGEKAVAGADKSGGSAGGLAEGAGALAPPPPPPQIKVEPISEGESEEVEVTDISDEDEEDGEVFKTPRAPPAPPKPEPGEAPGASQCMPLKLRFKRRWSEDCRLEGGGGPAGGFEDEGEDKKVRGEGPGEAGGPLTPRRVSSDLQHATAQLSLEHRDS
Procedure, shortened: as §1

[11] = biological target: T8, ETV3L (Homo sapiens, UniProt Q6ZN32 1-361)
T8 sequence: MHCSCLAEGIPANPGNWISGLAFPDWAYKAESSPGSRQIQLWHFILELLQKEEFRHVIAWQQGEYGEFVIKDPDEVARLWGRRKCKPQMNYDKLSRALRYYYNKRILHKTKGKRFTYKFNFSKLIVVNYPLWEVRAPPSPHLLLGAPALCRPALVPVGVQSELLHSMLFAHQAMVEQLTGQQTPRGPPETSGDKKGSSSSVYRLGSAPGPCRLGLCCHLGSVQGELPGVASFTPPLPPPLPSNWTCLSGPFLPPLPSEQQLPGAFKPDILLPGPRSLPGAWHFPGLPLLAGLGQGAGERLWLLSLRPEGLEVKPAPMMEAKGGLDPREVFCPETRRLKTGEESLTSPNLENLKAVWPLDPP
Procedure, shortened: as §1

[12] = biological target: T9, ETS2 (Homo sapiens, UniProt P15036 1-469)
T9 sequence: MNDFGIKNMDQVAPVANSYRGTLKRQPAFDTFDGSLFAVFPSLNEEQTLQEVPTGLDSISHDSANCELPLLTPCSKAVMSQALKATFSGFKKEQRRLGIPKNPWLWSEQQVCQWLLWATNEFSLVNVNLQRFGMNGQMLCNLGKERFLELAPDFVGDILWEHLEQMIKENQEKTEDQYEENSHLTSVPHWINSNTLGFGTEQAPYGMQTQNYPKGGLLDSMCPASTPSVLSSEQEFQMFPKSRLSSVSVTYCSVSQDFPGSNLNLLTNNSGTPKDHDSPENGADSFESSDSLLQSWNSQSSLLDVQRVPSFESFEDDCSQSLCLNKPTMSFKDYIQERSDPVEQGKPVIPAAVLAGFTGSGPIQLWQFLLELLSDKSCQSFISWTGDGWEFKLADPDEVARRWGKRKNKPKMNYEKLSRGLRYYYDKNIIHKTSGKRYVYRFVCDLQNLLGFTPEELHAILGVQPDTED
Procedure, shortened: as §1

[13] = biological target: T10, SPDEF (Homo sapiens, UniProt O95238 1-335)
T10 sequence: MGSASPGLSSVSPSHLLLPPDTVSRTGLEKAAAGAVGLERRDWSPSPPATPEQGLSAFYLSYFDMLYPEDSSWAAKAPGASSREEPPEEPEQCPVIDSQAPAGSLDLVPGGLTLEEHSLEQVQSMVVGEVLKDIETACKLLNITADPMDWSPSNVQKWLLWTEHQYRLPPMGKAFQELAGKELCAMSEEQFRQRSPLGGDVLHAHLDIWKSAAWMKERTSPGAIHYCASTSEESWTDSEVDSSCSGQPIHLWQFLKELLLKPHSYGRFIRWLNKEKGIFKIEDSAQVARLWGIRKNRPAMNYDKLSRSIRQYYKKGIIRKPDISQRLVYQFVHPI
Procedure, shortened: as §1

[14] = biological target: T11, ETV7 (Homo sapiens, UniProt Q9Y603 1-341)
T11 sequence: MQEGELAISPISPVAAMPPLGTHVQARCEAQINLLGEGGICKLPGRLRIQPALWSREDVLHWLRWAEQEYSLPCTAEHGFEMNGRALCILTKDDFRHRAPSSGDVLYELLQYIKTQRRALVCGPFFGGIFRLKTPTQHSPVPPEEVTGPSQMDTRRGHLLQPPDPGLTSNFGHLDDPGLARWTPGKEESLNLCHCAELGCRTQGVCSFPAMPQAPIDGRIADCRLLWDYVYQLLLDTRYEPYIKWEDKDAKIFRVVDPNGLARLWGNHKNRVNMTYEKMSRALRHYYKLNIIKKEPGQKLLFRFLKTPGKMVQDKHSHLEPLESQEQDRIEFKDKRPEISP
Procedure, shortened: as §1

[15] = biological target: T12, ETV3 (Homo sapiens, UniProt P41162-2 1-143)
T12 sequence: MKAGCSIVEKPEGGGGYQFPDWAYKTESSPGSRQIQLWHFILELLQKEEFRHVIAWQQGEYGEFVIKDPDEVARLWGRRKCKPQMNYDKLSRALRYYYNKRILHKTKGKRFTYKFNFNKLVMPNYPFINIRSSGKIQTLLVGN
Procedure, shortened: as §1

[16] = biological target: ETV6 (Homo sapiens, UniProt P41212 1-452)
Procedure, shortened: as §1

Chain of ETV5 (P41161 whole entry): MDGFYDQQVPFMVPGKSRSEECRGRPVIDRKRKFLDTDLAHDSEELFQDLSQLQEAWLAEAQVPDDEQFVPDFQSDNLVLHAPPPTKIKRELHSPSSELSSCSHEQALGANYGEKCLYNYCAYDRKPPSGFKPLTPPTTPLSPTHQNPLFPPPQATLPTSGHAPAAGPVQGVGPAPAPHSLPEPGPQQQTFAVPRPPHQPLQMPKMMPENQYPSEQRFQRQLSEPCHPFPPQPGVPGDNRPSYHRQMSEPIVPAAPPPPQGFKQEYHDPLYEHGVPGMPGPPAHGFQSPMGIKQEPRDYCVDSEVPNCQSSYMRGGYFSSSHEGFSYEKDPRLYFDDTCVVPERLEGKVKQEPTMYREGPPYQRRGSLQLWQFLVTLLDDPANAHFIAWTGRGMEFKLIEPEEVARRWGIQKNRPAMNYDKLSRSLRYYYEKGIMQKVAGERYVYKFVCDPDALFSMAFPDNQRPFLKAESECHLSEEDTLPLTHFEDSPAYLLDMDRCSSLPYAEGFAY
Chain of ETV6 (P41212 whole entry): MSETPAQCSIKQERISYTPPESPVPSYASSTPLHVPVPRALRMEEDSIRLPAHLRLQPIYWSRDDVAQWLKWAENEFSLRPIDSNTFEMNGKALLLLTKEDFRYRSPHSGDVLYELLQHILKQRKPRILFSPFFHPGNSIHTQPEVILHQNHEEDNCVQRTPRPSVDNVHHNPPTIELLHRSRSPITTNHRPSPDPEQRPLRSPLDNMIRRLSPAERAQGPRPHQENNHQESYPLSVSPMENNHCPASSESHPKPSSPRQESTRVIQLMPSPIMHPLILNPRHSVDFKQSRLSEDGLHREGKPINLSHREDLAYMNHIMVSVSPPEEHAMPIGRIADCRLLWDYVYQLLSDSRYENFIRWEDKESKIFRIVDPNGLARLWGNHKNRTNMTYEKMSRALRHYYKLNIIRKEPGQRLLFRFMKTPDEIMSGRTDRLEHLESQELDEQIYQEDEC
Chain of SPIB (Q01892 whole entry): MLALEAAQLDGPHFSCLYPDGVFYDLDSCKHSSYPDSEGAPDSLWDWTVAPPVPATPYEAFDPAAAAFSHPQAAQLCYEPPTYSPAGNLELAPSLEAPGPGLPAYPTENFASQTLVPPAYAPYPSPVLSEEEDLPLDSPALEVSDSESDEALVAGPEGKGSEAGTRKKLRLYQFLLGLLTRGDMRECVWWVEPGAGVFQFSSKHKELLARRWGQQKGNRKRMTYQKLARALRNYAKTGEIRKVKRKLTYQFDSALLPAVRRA
Chain of ELF4 (Q99607 whole entry): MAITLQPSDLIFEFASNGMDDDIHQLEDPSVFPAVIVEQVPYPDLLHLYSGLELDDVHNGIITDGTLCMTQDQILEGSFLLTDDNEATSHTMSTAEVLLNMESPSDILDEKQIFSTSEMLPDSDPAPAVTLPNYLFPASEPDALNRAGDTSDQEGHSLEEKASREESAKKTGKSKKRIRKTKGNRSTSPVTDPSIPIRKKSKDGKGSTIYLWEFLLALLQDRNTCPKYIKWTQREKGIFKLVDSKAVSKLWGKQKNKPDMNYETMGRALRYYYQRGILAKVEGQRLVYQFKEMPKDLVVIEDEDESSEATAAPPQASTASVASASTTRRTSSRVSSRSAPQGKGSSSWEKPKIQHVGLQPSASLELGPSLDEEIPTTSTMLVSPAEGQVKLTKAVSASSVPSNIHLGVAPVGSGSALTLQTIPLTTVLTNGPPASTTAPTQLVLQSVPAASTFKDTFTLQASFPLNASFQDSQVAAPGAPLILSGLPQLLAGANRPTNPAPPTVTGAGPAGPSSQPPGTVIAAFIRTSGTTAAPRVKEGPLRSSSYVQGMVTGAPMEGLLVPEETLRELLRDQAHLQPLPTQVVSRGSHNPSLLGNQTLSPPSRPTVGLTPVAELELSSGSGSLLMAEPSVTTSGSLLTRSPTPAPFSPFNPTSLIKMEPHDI

With GCCCCG the binding signal [1] was 1.07 fold enrichment (6-mer frequency, TF over GST control), the binding signal [2] was 1.06 fold enrichment (6-mer frequency, TF over GST control) and the binding signal [3] was 1.01 fold enrichment (6-mer frequency, TF over GST control). The binding signal [4] was 1.16 fold enrichment (6-mer frequency, TF over GST control), the binding signal [5] was 1.12 fold enrichment (6-mer frequency, TF over GST control) and the binding signal [6] was 1.02 fold enrichment (6-mer frequency, TF over GST control). The binding signal [7] was 1.09 fold enrichment (6-mer frequency, TF over GST control), the binding signal [8] was 1.13 fold enrichment (6-mer frequency, TF over GST control) and the binding signal [9] was 1.08 fold enrichment (6-mer frequency, TF over GST control). The binding signal [10] was 1 fold enrichment (6-mer frequency, TF over GST control), the binding signal [11] was 1.03 fold enrichment (6-mer frequency, TF over GST control) and the binding signal [12] was 1.02 fold enrichment (6-mer frequency, TF over GST control). The binding signal [13] was 1.01 fold enrichment (6-mer frequency, TF over GST control), the binding signal [14] was 1.06 fold enrichment (6-mer frequency, TF over GST control) and the binding signal [15] was 1.15 fold enrichment (6-mer frequency, TF over GST control). The binding signal [16] was 1.09 fold enrichment (6-mer frequency, TF over GST control).
For CATAAG, the binding signal [6] was 1 fold enrichment (6-mer frequency, TF over GST control) and the binding signal [10] was 1 fold enrichment (6-mer frequency, TF over GST control).
